Data on 39 compounds can be found in PubChem BioAssay (NCI).

The panel holds about 83,000 compounds, 20% with a hit somewhere; the sample as a whole holds those more often.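 Step 1: grow cells in 96-well plates. Step 2: add test compound at a single concentration. Step 3: incubate 48 h. Step 4: record percent growth.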 Values without a mark were called inactive. Activity calls are given as the source filed them. How the source made its calls: active means growth percent below 10; inactive means the rest.

The test system of the first assay is A549/ATCC NSCLC. Nature of the assay: NCI-60 one-dose screen, 48 h (100 = growth as untreated, 0 = no growth, -100 = all killed). The settings on record: 10 µM.
With `COC(=O)[C@@H]1[C@H](O)[C@H](C)[C@H](O)[C@@](C)(O)/C=C\C=C(C)C(=O)Nc2c(C)c(OC(C)=O)c3c(c2O)C(=O)C(C)=C2OCOC(=C23)C(C)=C[C@@](C)(O)[C@H](O)[C@@H](C)[C@H]1OC(C)=O`, the growth is 110%.

For the compound `O=C(CC(C(=O)c1ccccc1)N1CCOCC1)c1ccccc1` (stereo not drawn), the growth was 91.9%.

Regarding `COc1ccc(-c2nc(-c3nc4cc(Cl)c(F)cc4[nH]3)c3ccccn23)cc1`, the growth was 49.4%.

As to `CCCCCCCCCCCC[n+]1ccc(C(N)=O)cc1`, the growth is 73.7%.

With `COC(=O)C1=NNC(=S)N(c2cc(C)[nH]n2)C(=O)C1`, the growth is 106%.

For `CCN1Cc2c(/C=C/c3ccccc3)nc3ccc(OC)cc3c2N(c2cccc(Cl)c2)C1`, the growth was 33.6%.

As to `O=C(Nc1ccncc1)C(=O)c1cn(S(=O)(=O)c2cccc3ccccc23)c2ccccc12`, the growth was 77.8%.

Take `CCN(CC)CCOc1nc2cc(OC)c(OC)cc2c2c1-c1ccc(OC)cc1C2=O`: the growth was 66.1%.

With `Nc1c(C(=O)Nc2cccc(F)c2)sc2nc3c(cc12)C(=O)CCC3`, the growth was 27.6%.

For the compound `CN(C)C=Nc1cc(Cl)ccc1Cl`, the growth is 92.1%.

Regarding `CC12O[C@H](C[C@@H](O)[C@H]1O)n1c3ccccc3c3c4c(c5c6ccccc6n2c5c31)C(=O)N(CCCN)C4=O`, the growth was 31.5%.

As for `S=C1SCC(c2ccccc2)S1` (stereo not drawn), the growth is 102%.

With `N=C(N)c1ccc(-c2ccc(-c3cccs3)o2)cc1`, the growth is 45.4%.

Regarding `CC(C)(C)c1cc(Br)cc(C(C)(C)C)c1O`, the growth was 91.1%.

`COc1cc(C(=O)/C=C/c2cc(-c3cc(OC)c(OC)c(OC)c3)n[nH]2)cc(OC)c1OC`: the growth was 53.6%.

With `COc1cc(NC(=O)CCSc2nc3ccc(Cl)cc3c(=O)n2Cc2ccccc2)cc(OC)c1OC`, the growth was 59.3%.

As for `COc1ccc(-c2nn(-c3cccc(NC(=O)Nc4cccc(C(F)(F)F)c4)c3)cc2-c2ccncc2)cc1Cl`, the growth is 7.5% (active).

Regarding `COc1ccc(-c2nn(-c3cccc(NC(=O)c4ccc(Cl)c(Cl)c4)c3)cc2-c2ccncc2)cc1Cl`, the growth is 70%.

As to `CC(C)(C#N)Nc1ccccc1`, the growth is 96.9%.

Consider `O=S(=O)(Nc1ccccn1)c1ccc(N=Nc2ccc(O)c3ncccc23)cc1`, for which the growth was -6.8% (active).

`CC(C)C[C@H](NC(=O)[C@H](Cc1cccc2ccccc12)NS(=O)(=O)c1cccc2cccnc12)B(O)O`: the growth is 5.39% (active).

Turning to `COc1cc(Cl)cc(-c2nn(-c3cccc(NC(=O)Nc4ccc(Cl)c(C(F)(F)F)c4)c3)cc2-c2ccncc2)c1`, the growth was 5.2% (active).

With `O=C(Nc1ccc(CN2CCc3nc4cc(O)c(O)cc4cc32)cc1)c1ccc(Cl)c(Cl)c1`, the growth was 111%.

As to `CN(C)Cc1cn(-c2ncc(-c3ccc(C(F)(F)F)cc3)c(NC3CCCCCC3)n2)nn1`, the growth was 95.2%.

Regarding `O=C(CSSCC(=O)c1ccc(Cl)cc1)c1ccc(Cl)cc1`, the growth was 63.6%.

Turning to `COc1ccc2c(c1OC)O/C(=C\c1ncc([N+](=O)[O-])n1C)C2=O`, the growth was 19.3%.

As to `Nc1ncn([C@@H]2O[C@H](CO)[C@@H](O)[C@H]2O)c(=O)n1`, the growth is 16.5%.

With `CSC1=NCCCC1`, the growth was 102%.

As to `COc1ccc(/C=C2/CN(CCC#N)C/C(=C\c3ccc(OC)cc3)C2=O)cc1`, the growth is -4.55% (active).

With `c1ccc([C@H]2CN3CCSC3=N2)cc1`, the growth is 102%.

Regarding `COc1cc(Cl)cc(-c2nn(-c3cccc(NC(=O)c4ccc(N5CCOCC5)c(C(F)(F)F)c4)c3)cc2-c2ccncc2)c1`, the growth was 45.5%.

As to `COc1ccc(OC)c(/C=C/c2nc(SCc3ccccc3)n(-c3ccc(Cl)cc3)n2)c1`, the growth was 46.5%.

On to `COc1ccc(N=C2C(=Nc3ccc(OC)cc3)N(c3ccc(N(C)C)cc3)C(=S)N2c2ccc(OC)cc2)cc1`, for which the growth is 90.4%.

`CCCCCCN1CCN(Cc2ccc(N(CC)CC)cc2)C(=O)C1=O`: the growth was 21.6%.

Regarding `N#Cc1ncc(-c2ccc(C(F)(F)F)cc2)c(NCc2cc(C(F)(F)F)cc(C(F)(F)F)c2)n1`, the growth is 29.2%.

As to `COc1ccc2c(c1)O/C(=C\c1ccc([N+](=O)[O-])s1)C2=O`, the growth was 33.9%.

In the case of `CCCCN(CCCC)c1cc(C(=O)CCCCCN)c2ccccc2n1`, the growth is -31.8% (active).

For the compound `O=C(O)CCCCSc1ncnc2nc[nH]c12`, the growth was 101%.

Consider `O=C(Nc1cccc(-n2cc(-c3ccncc3)c(-c3ccc(O)c(Cl)c3)n2)c1)c1cc(C(F)(F)F)cc(C(F)(F)F)c1`, for which the growth is 33.7%.

Another assay has as its system 786-0 renal. The description is as above. The settings on record: 10 µM.
As for `COC(=O)[C@@H]1[C@H](O)[C@H](C)[C@H](O)[C@@](C)(O)/C=C\C=C(C)C(=O)Nc2c(C)c(OC(C)=O)c3c(c2O)C(=O)C(C)=C2OCOC(=C23)C(C)=C[C@@](C)(O)[C@H](O)[C@@H](C)[C@H]1OC(C)=O`, the growth is 95.2%.

Take `O=C(CC(C(=O)c1ccccc1)N1CCOCC1)c1ccccc1` (stereo not drawn): the growth is 98.8%.

Consider `COc1ccc(-c2nc(-c3nc4cc(Cl)c(F)cc4[nH]3)c3ccccn23)cc1`, for which the growth is 79.9%.

As to `CCCCCCCCCCCC[n+]1ccc(C(N)=O)cc1`, the growth was 40%.

Consider `COC(=O)C1=NNC(=S)N(c2cc(C)[nH]n2)C(=O)C1`, for which the growth is 96.9%.

For `CCN1Cc2c(/C=C/c3ccccc3)nc3ccc(OC)cc3c2N(c2cccc(Cl)c2)C1`, the growth was 72.3%.

As for `O=C(Nc1ccncc1)C(=O)c1cn(S(=O)(=O)c2cccc3ccccc23)c2ccccc12`, the growth was 77.5%.

Regarding `CCN(CC)CCOc1nc2cc(OC)c(OC)cc2c2c1-c1ccc(OC)cc1C2=O`, the growth is 87.8%.

For `Nc1c(C(=O)Nc2cccc(F)c2)sc2nc3c(cc12)C(=O)CCC3`, the growth was 51.6%.

As for `CN(C)C=Nc1cc(Cl)ccc1Cl`, the growth was 111%.

With `CC12O[C@H](C[C@@H](O)[C@H]1O)n1c3ccccc3c3c4c(c5c6ccccc6n2c5c31)C(=O)N(CCCN)C4=O`, the growth was 53.9%.

In the case of `S=C1SCC(c2ccccc2)S1` (stereo not drawn), the growth is 109%.

Take `N=C(N)c1ccc(-c2ccc(-c3cccs3)o2)cc1`: the growth is 62.3%.

Turning to `CC(C)(C)c1cc(Br)cc(C(C)(C)C)c1O`, the growth is 103%.

In the case of `COc1cc(C(=O)/C=C/c2cc(-c3cc(OC)c(OC)c(OC)c3)n[nH]2)cc(OC)c1OC`, the growth was -71.7% (active).

Take `COc1cc(NC(=O)CCSc2nc3ccc(Cl)cc3c(=O)n2Cc2ccccc2)cc(OC)c1OC`: the growth was 93.2%.

Consider `COc1ccc(-c2nn(-c3cccc(NC(=O)Nc4cccc(C(F)(F)F)c4)c3)cc2-c2ccncc2)cc1Cl`, for which the growth was 24.2%.

For the compound `COc1ccc(-c2nn(-c3cccc(NC(=O)c4ccc(Cl)c(Cl)c4)c3)cc2-c2ccncc2)cc1Cl`, the growth is 80%.

In the case of `CC(C)(C#N)Nc1ccccc1`, the growth is 101%.

As for `O=S(=O)(Nc1ccccn1)c1ccc(N=Nc2ccc(O)c3ncccc23)cc1`, the growth is 21.4%.

Turning to `CC(C)C[C@H](NC(=O)[C@H](Cc1cccc2ccccc12)NS(=O)(=O)c1cccc2cccnc12)B(O)O`, the growth is -19.4% (active).

Turning to `COc1cc(Cl)cc(-c2nn(-c3cccc(NC(=O)Nc4ccc(Cl)c(C(F)(F)F)c4)c3)cc2-c2ccncc2)c1`, the growth was -4.76% (active).

As for `O=C(Nc1ccc(CN2CCc3nc4cc(O)c(O)cc4cc32)cc1)c1ccc(Cl)c(Cl)c1`, the growth is 104%.

In the case of `CN(C)Cc1cn(-c2ncc(-c3ccc(C(F)(F)F)cc3)c(NC3CCCCCC3)n2)nn1`, the growth was 90.4%.

In the case of `O=C(CSSCC(=O)c1ccc(Cl)cc1)c1ccc(Cl)cc1`, the growth is 85.9%.

For the compound `COc1ccc2c(c1OC)O/C(=C\c1ncc([N+](=O)[O-])n1C)C2=O`, the growth was 17.9%.

As for `Nc1ncn([C@@H]2O[C@H](CO)[C@@H](O)[C@H]2O)c(=O)n1`, the growth was 23.8%.

Take `CSC1=NCCCC1`: the growth is 111%.

Consider `COc1ccc(/C=C2/CN(CCC#N)C/C(=C\c3ccc(OC)cc3)C2=O)cc1`, for which the growth is -14.3% (active).

As to `c1ccc([C@H]2CN3CCSC3=N2)cc1`, the growth was 99.3%.

`COc1cc(Cl)cc(-c2nn(-c3cccc(NC(=O)c4ccc(N5CCOCC5)c(C(F)(F)F)c4)c3)cc2-c2ccncc2)c1`: the growth is 43.1%.

Consider `COc1ccc(OC)c(/C=C/c2nc(SCc3ccccc3)n(-c3ccc(Cl)cc3)n2)c1`, for which the growth was 48.8%.

In the case of `COc1ccc(N=C2C(=Nc3ccc(OC)cc3)N(c3ccc(N(C)C)cc3)C(=S)N2c2ccc(OC)cc2)cc1`, the growth was 12.3%.

Turning to `CCCCCCN1CCN(Cc2ccc(N(CC)CC)cc2)C(=O)C1=O`, the growth is 51.3%.

Regarding `N#Cc1ncc(-c2ccc(C(F)(F)F)cc2)c(NCc2cc(C(F)(F)F)cc(C(F)(F)F)c2)n1`, the growth is 40.3%.

With `COc1ccc2c(c1)O/C(=C\c1ccc([N+](=O)[O-])s1)C2=O`, the growth is 69%.

With `CCCCN(CCCC)c1cc(C(=O)CCCCCN)c2ccccc2n1`, the growth was 38.8%.

On to `O=C(O)CCCCSc1ncnc2nc[nH]c12`, for which the growth is 97.2%.

As to `O=C(Nc1cccc(-n2cc(-c3ccncc3)c(-c3ccc(O)c(Cl)c3)n2)c1)c1cc(C(F)(F)F)cc(C(F)(F)F)c1`, the growth was 71.4%.
